# G9a inh: inhibitors of human histone lysine methyltransferase G9a | G9a H3K9 monomethylation, AlphaScreen, 2 h | 350,000 tested, 8.8% active | AID 504332 | Q96KQ7 | Potency, µM (doses to about 102 µM), most hits filed as inhibitors; note: nearly all actives have a fitted effect of over 75% in size
# Target sequence (Q96KQ7 913-1193 limits assumed): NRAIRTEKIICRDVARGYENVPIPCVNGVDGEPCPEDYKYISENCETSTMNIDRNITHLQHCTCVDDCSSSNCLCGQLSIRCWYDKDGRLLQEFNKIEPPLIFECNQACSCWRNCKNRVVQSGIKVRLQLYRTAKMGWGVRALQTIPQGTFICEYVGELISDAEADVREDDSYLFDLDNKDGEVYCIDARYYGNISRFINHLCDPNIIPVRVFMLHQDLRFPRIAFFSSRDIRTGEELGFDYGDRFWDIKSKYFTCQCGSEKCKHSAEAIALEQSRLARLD
#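 Chemiluminescent proximity detection of H3K9 monomethylation, read after 10 min bead incubation in the dark. Reaction: 20 nM G9a, 500 nM biotin-H3K9 peptide, 20 uM SAM cofactor, 2 h, room temperature, following 15 min enzyme-compound preincubation.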
# CtBP-E1A blk: inhibitors of CtBP/E1A interaction | AlphaScreen GST-E1A/His-CtBP binding, 1536-well; hits give low values | activity change, % (no concentration beside the values) | 340,000 tested, 0.49% active | AID 651724; in the data active = activity change below about -65%; inconclusive = mostly about -30% to -63%
#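 Protein mix (5X: 125 nM each GST-E1A, His-CtBP) was incubated with pinned compound 2 h at 37 deg C in dark, in 50 mM Tris pH 8.0 buffer with 300 mM NaCl. Glutathione donor and nickel acceptor beads followed; AlphaScreen signal read after 1 h.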
# BAZ2B block: blocks human BAZ2B; Q9UIF8; AlphaScreen BAZ2B-H3K14Ac peptide displacement; Potency, µM (titrated, usually from 114 µM), most hits filed as inhibitors; 360,000 tested, 4.4% active; AID 504333; note: nearly all actives have a fitted effect of over 60% in size
#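 BAZ2B (50 nM) with biotin-H3(5-23)K14Ac peptide (50 nM) in PBS pH 7.4, 0.01% Tween-20, preformed 30 min, then compound 30 min at room temperature; top concentration 110uM. AlphaScreen streptavidin donor/nickel chelate acceptor beads (10 ug/mL final), 20 min dark, signal read.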
# Six1-Eya2 blk: inhibitors of human Six1/Eya2 interaction; Q15475+O00167; AlphaScreen GST-Six1/His-Eya2 binding, biochemical; hits give low values; activity change, % (no concentration beside the values); 360,000 tested, 0.56% active; in the data active = activity change below about -65%; inconclusive = mostly about -30% to -63%
#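 Six1/Eya2 binding was read as AlphaScreen signal after compounds were pinned into GST-Six1 plus His-tagged Eya2 (5X stock 250/500 nM) in pH 8.0 Tris/NaCl/TCEP buffer, beads added, then incubated 1 h, 37 C, dark.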
# HP1b chromo inh: inhibitors of HP1-beta chromodomain binding to methylated histone tails; Potency, µM (series often up to 114 µM), actives largely listed as inhibitors; 390,000 tested, 0.56% active; P83916; AlphaScreen HP1-beta / biotin-H3K9me3 peptide binding; note: nearly all actives have a fitted effect of over 70% in size
# Target sequence (P83916 whole entry, looked up): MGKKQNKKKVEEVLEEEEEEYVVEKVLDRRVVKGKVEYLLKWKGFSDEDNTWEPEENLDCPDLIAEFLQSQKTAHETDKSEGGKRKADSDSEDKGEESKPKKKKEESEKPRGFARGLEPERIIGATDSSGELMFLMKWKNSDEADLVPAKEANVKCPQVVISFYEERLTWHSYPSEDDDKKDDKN
#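 HP1-beta protein (50 nM final) preincubated 30 min at room temperature with biotinylated H3(1-18)K9me3 peptide (50 nM) in PBS pH 7.4, 0.01% Tween-20, then compound added for 30 min. AlphaScreen streptavidin donor/nickel chelate acceptor beads (10 ug/mL final), 30 min dark, luminescence read.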
# JMJD2A Tudor inh: blocks the human JMJD2A Tudor domain; Potency, µM (highest dose often 114 µM), hits mostly inhibitors; 390,000 tested, 4.4% active; O75164; AlphaScreen JMJD2A-Tudor / H3K4me3 peptide binding; note: nearly all actives have a fitted effect of over 50% in size
# Numbers stand for hits; – = inactive; ? = inconclusive; · = no result given; [ ] = another dose, or the depositor's remark. Rows were chosen to be rich in hits. Some 10% of all compounds tested hit in one or more screens of this group. Unless noted, calls come from the whole dose curve; as a rule, active = well fitted inhibition curve with a large enough effect; inconclusive = small, poorly fitted or top-dose-only effect; inactive = no such curve, though single readings can be large or run the other way.
SMILES,G9a inh,CtBP-E1A blk,BAZ2B block,Six1-Eya2 blk,HP1b chromo inh,JMJD2A Tudor inh
CC=C1COC(C(=O)NCCOCCO)(C(F)(F)F)C=C1C=C(C)C (centres undefined),·,·,·,·,–,–
COC(=O)C1=C(C)NC(=O)/C1=C\c1cc(C)n(-c2c(C)cccc2C)c1C,10µM,–,32µM,–,?,32µM
Cc1cnc(C(=O)Nc2nnc(C3CC3)s2)cn1,5.6µM,–,?,–,–,–
O=C(C[n+]1ccccc1)N/N=C/c1ccccc1F,–,?,·,–,–,?
O=C(NC(=S)NNC(=O)c1ccccc1[N+](=O)[O-])c1ccccc1,2.51µM,–,–,–,?,28.2µM
N#C/C(=C\c1ccccc1)C(=O)Nc1nncs1,50µM,–,–,–,–,–
Cc1[nH]c2ccccc2c1-c1csc(NC(=O)CN2CCOCC2)n1,35µM,–,79µM,–,–,?
O=C(CCc1nc2ccccc2n1-c1ccccc1)NCCO,–,–,–,–,–,–
Cc1cc(O)c(C=Nc2ccc(N3CCOCC3)cc2)c(C)c1Cl,8.9µM,–,?,–,–,–
O=C(Cc1ccc(Cl)cc1)NCCc1cnc[nH]1,–,–,–,–,–,–
CN1CCN(C(CNS(=O)(=O)c2ccc(Br)cc2)c2ccc3c(c2)OCO3)CC1 (centres undefined),79µM,–,–,–,–,–
S=C(NCc1ccccc1)NCc1ccco1,?,–,–,–,–,–
CCn1c(SCC(=O)N/N=C/c2ccccc2OCC(=O)O)nnc1-c1ccc(OC)cc1,–,–,56µM,–,–,–
CCc1ccc(C(=O)C(C)CN2CCCCC2)cc1 (centres undefined),–[12.7 µM],·,·,·,·,·
CCc1ccc(C2=C(C)C(N3CCC(C(=O)NCCc4ccco4)CC3)=NS2(=O)=O)cc1,–,·,–,·,–,–
Cc1nn(CCC(=O)NNC(=S)Nc2ccc(F)cc2)c(C)c1Br,?,–,–,–,–,–
Cc1nc2nc(CNC(=O)OC(C)(C)C)nn2c(C)c1CCC(=O)NCc1ccc(F)cc1,–,·,–,·,–,–
Cc1ccc(O)c(-c2n[nH]c3c2C(c2ccccc2F)N(Cc2ccco2)C3=O)c1 (centres undefined),–,·,–,·,–,?
Nn1cnnc1N/N=C/c1ccc(Cl)cc1Cl,–,–,?,–,–,–
Cc1ccc(O)c(CP(=O)(c2ccccc2)c2ccccc2)c1,–,–,–,–,–,–
O=C(Nc1ccccc1-c1nc2ccccc2s1)c1ccc(F)cc1,–,·,50µM,·,–,–
NC(=O)CC(NC(=O)c1ccccc1)c1ccc(NCCN2CCOCC2)c([N+](=O)[O-])c1 (centres undefined),71µM,–,–,–,–,–
CC(C)NS(=O)(=O)c1cc(F)ccc1CN1C(=O)c2cccnc2C1=O,–[12.7 µM],?,?,–,–,?
O=C(Cc1ccccc1)NC1CC(=O)N(c2ccccc2)C1 (centres undefined),–,·,–,·,–,–
CCOC(=O)N1CCN(C(=O)Cc2cccc3ccccc23)CC1,?,·,–,–,–,–
SMILES,G9a inh,CtBP-E1A blk,BAZ2B block,Six1-Eya2 blk,HP1b chromo inh,JMJD2A Tudor inh
Cc1ccc(CNC(=O)Cn2ccn(-c3ccc(F)cc3)c(=O)c2=O)cc1,–,·,–,·,–,–
Cc1ccc2c(=O)cc(C(=O)Nc3sc4c(c3C(=O)NCc3ccccc3)CCCC4)oc2c1C,–,·,–,·,–,–
COc1ccc(OC)c(CCNC(=O)CSc2ccsc2[N+](=O)[O-])c1,32µM,–,?,–,–,45µM
Cc1cccc2nc(CSc3nnc(N)s3)cn12,31.6µM,–,–,–,–,–
COc1cc(-c2noc(-c3ccc(N4CCN(C)CC4)c([N+](=O)[O-])c3)n2)cc(OC)c1OC,?,·,–,·,–,–
O=[N+]([O-])c1ccc2c(c1N1CCCCC1)=NC1(CCCCC1)[N+]=2[O-],50.1µM,–,35.5µM,–,39.8µM,?
CCn1c2ccc(C)cc2c2nnc(SCCN3CCOCC3)nc21,44.7µM,?,–,?,–,–
COc1ccc(OC)c(S(=O)(=O)N2CCN(Cc3nc4ccc(C)cc4o3)CC2)c1,–,·,–,·,–,–
O=C(O)c1cc(N/N=C2/CC(c3ccccc3)Oc3ccccc32)ccc1Cl (centres undefined),11µM,?,–,?,–,?
Cc1ccccc1NS(=O)(=O)c1ccc2[nH]cc(C(=O)N(C)Cc3ccco3)c(=O)c2c1,·,–,56µM,–,–,?
CC(=O)c1sc2nc(CSc3nncn3C)[nH]c(=O)c2c1C,–,–,–,–,–,–
CCOc1ccc(C(=O)c2oc3ccccc3c2NC(=O)c2cc(-c3ccc(C)cc3)on2)cc1,–,·,–,·,–,–
COc1ccc(N2CCN(S(=O)(=O)c3ccc(-c4cc(C(F)(F)F)on4)s3)CC2)cc1,–,·,–,·,–,–
Cc1ccc(C2CC(=O)Nc3c2c(C)nn3-c2nc(C)cc(C)n2)c(C)c1 (centres undefined),–,·,–,·,–,–
O=C(NCc1nnc(SCC(=O)N2CCN(c3ccccc3)CC2)o1)c1ccc(F)cc1,79µM,–,–,–,–,–
Cc1ccc(CNc2oc(-c3ccco3)nc2S(=O)(=O)c2ccccc2)cc1,11µM,–,–,–,–,–
O=C(CCn1c(=S)[nH]c2ccccc2c1=O)N1CCCCC1,·,·,–,–,–,–
N#C/C=C1/NC(=O)c2ccccc2S1,45µM,–,?,–,–,–
CCOc1ccccc1NC(=O)NC(CC)c1c(-n2cccc2)sc2c1CCN(C)C2 (centres undefined),?,·,–,·,–,–
COc1ccc(N(C(=O)c2ccccc2C)S(=O)(=O)c2ccc3c(c2)n(C)c(=O)n3C)cc1,–,·,–,·,–,–
Cn1ncc(N=Cc2c(O)ccc3ccccc23)c1C(=O)Nc1cccc(Cl)c1,7.9µM,–,50µM,–,–,?
O=[N+]([O-])c1ccccc1NC1CCN(Cc2ccccc2)CC1,·,–,40µM,?,?,?
Cc1cc(C)c(NC(=O)CNC(=O)c2cc(C3CC3)nn2-c2ccccc2)c(C)c1,–,–,–,–,–,–
CN1CCN(C(=O)c2cc3c(=O)n4ccccc4nc3s2)CC1,50.1µM,–,–,–,–,–
O=C(COc1ccccc1C(=O)c1cnn(-c2ccccc2)c1)Nc1ccccc1,44.7µM,–,–,–,–,–
SMILES,G9a inh,CtBP-E1A blk,BAZ2B block,Six1-Eya2 blk,HP1b chromo inh,JMJD2A Tudor inh
COc1ccc(/C=C/C(=O)NC(=S)N2CCN(c3ccccn3)CC2)cc1OC,·,?,–,–,–,–
CN(C)c1ncc2nc(CCc3ccccc3)c(=O)n(-c3ccccc3)c2n1,–[12.7 µM],·,·,·,·,·
CC(=O)c1ccc2noc(-c3ccccc3)c2c1,·,–,–,–,–,–
CN(C)/N=C1\CCS(=O)(=O)c2sccc21,?,·,–,–,–,–
Cc1ccc(C)c(NC(=S)Nc2ncccc2C)c1,32µM,?,?,–,?,32µM
COc1ccc2c(c1)c1c(c(=O)n(-c3ccccc3C)c(=O)n1CC(=O)Nc1c(C)cccc1C)n2C,–,·,–,·,–,–
